Screening results from PubChem BioAssay.
Shown are actives, neighbours in structure and some others; about 1.2% of the full set was active somewhere.
TcdB GH inh: inhibitors of Clostridioides difficile toxin B glycohydrolase; P18177; TcdB glycohydrolase enzymatic assay, plate reader; inhibition, % at 9.99 µM; 350,000 tested, 0.24% active; in the data active = inhibition above about 10%
Y pestis TopoI: inhibitors of Yersinia pestis topoisomerase I. Y. pestis Topo-I cleavage product accumulation, plate reader. activity, % at 10 µM. 360,000 tested, 0.064% active; in the data active = activity above about 50%, passing the limit was not always enough
BH1578 lux ind: induces V. cholerae light production without autoinducers; AID 588436; 350,000 tested, 0.16% active; activation, % at 18.7 µM; V. cholerae BH1578 lux reporter, luminescence, 6 h; in the data active = activation mostly above about 9.7%, no sharp cut-off
DUSP3 inh: inhibitors of human VHR1 phosphatase (DUSP3). P51452. recombinant VHR phosphatase, pNPP absorbance. inhibition, % at 13.3 µM. 290,000 tested, 0.52% active. AID 1654; in the data active = inhibition above about 50%
Target sequence (P51452 whole entry, looked up): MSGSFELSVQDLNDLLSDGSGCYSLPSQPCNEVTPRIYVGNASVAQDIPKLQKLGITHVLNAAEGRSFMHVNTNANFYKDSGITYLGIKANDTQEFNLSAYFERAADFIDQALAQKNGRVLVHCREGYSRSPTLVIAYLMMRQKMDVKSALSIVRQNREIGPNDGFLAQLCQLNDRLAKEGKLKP
PfHsp40 rescue: rescue of PfHsp40-mediated yeast toxicity | S. cerevisiae expressing PfHsp40, growth rescue, ATP luminescence | growth rescue, % at 12.5 µM | 340,000 tested, 0.68% active | AID 504582; in the data active = growth rescue above about 28%, passing the limit was not always enough;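 note: yeast W303a lacking pdr1 and pdr3 grown in galactose medium; growth measured after three days at 30 °C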
Mtb BioA inh: inhibitors of Mycobacterium tuberculosis BioA enzyme; purified M. tuberculosis BioA enzyme, plate reader; inhibition, % at 9.99 µM; 360,000 tested, 0.096% active; in the data active = inhibition above about 40%
The depositor's hits bear a star; i = inactive; ? = inconclusive; nt = no result shown.

SMILES	TcdB GH inh	Y pestis TopoI	BH1578 lux ind	DUSP3 inh	PfHsp40 rescue	Mtb BioA inh
COC(=O)c1ccccc1NS(=O)(=O)c1ccc2c(c1)oc(=O)n2C	1	-6	0	52*	0	0
COc1ccc(Cl)cc1C(=O)NN=C1CCCC1	-2	6	0	nt	82*	nt
Cc1noc(C)c1S(=O)(=O)N(C)C[C@H]1OCCCC[C@H](C)Oc2ccc(NS(=O)(=O)c3cccs3)cc2C(=O)N([C@H](C)CO)C[C@@H]1C	0	nt	nt	nt	nt	0
COc1ccccc1NC(=O)c1cc(S(=O)(=O)NCc2ccccc2)ccc1F	2	0	0	12	-1	nt
C[C@H](NS(=O)(=O)c1c(Cl)cccc1Cl)C(=O)NNC(=O)COc1ccccc1F	-1	2	i	nt	50*	-3
OC(CNCc1ccccc1)c1ccccc1 (stereo not drawn)	0	-4	0	14	0	0
COc1ccc(-c2sc3ccccc3c2C#CCO)cc1	0	5	i	17	31*	-1
CC1(C(=O)NS(=O)(=O)c2cccc(C#N)c2)CCN1C(=O)CC1CC1 (stereo not drawn)	2	1	1	nt	nt	1
COc1ccc(NC(=O)c2cc(-c3ccco3)on2)cc1OC	0	-1	0	53*	-1	0
CC(C)CCn1c(=O)c2ccccc2n2c(=S)[nH]nc12	-1	2	0	-10	?	0
CC(=O)Nc1ccc(Nc2cc(C)nc3c(-c4ccccc4)c(C)nn23)cc1	nt	10	0	3	2	nt
Clc1ccc(OCc2nc(-c3ccncc3)no2)c(Br)c1	1	27	0	-1	597*	0
Cc1cc(SCC(=O)NCCN2C(=O)CSC2=O)nc2c(C)cccc12	nt	24	0	2	37*	nt
CCn1cc(/C=C(\NC(=O)c2ccc(OC)c(OC)c2)C(=O)NCCCO)c2ccccc21	1	0	-2	11	0	nt
CCCCS(=O)(=O)N1CN(S(=O)(=O)CCCC)C2NC(=O)NC21 (stereo not drawn)	nt	2	i	17	0	nt
Cn1c(C(=O)N2CCC(C(=O)N3CCN(Cc4ccc5c(c4)OCO5)CC3)CC2)cc2sccc21	1	31	0	15	3	-1
O=C1OCC/C1=C\c1ccc2c(c1)OCO2	1	0	i	52*	1	3
O=C1OC(c2ccccc2)=NC12CC2c1ccc(Cl)cc1 (stereo not drawn)	-9	8	-1	2	255*	1
CCCn1c(=S)[nH]c2cc(C(=O)N3CCN(c4ccc(F)cc4)CC3)ccc2c1=O	0	-5	i	nt	nt	-2
O=C(CSc1nnnn1-c1cccc(F)c1)NC1CC1	1	-6	1	nt	0	-1
COc1ccc(NC(=O)c2cc(C)nc3ccccc23)c(OC)c1	12*	-11	-4	40	0	nt
COc1cc(C(=O)NCC(=O)N2CCN(S(=O)(=O)c3ccccc3)CC2)cc(OC)c1OC	0	13	i	nt	0	nt
Cc1ccc(Cl)cc1C1=CC(=O)C[C@H](c2ccc(F)cc2)C1	1	69*	i	nt	4	-2
COc1cccc(C#Cc2ccc([C@@H]3[C@@H](CO)N4C(=O)CN(C(=O)C5CC5)C[C@H]34)cc2)c1	0	nt	nt	nt	nt	nt
COc1ccccc1NC(=O)CSc1nncn1-c1cccnc1	1	-3	-1	9	-1	5
SMILES	TcdB GH inh	Y pestis TopoI	BH1578 lux ind	DUSP3 inh	PfHsp40 rescue	Mtb BioA inh
C=CCn1c(O)c(N=NC(=O)CNC(=O)/C=C/c2ccc(OC)cc2)c2ccccc21	3	22	0	21	2	-1
Cc1ccccc1N=Nc1c(C)[nH]n(-c2ccccc2)c1=O	nt	nt	nt	7	nt	nt
CCN1CCN(C(=S)c2ccc(O)cc2)CC1	8	-7	-1	47	2	0
COc1cc(OC)c(C(=O)Nc2cc(Cl)ccc2-n2cncn2)cc1OC	2	-3	-1	nt	1	-1
O=C(COc1ccc2cc(Br)ccc2c1Br)N1CCOCC1	-1	53*	0	-6	1	1
CCN1CCN(CC(=O)c2c(C)n(Cc3ccccc3)c3ccc(OC)cc23)CC1	nt	2	-1	38	0	26
O=c1nc(N/N=C/c2ccccn2)cn[nH]1	-4	-2	0	2	617*	nt
O=[N+]([O-])c1c(Nc2ccccc2O)ccc2nonc12	13*	-3	0	16	-1	3
